The panel holds about 79,000 compounds, 15% with a hit somewhere; the sample as a whole holds those more often. Cut-off read from the data, not from the text of the source: active = growth inhibition above about 70%; inactive = the rest.
Tests used:
[1] = NCI Yeast Anticancer Drug Screen. Data for the rad50 strain (AID 155);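 note: 0% = growth of vehicle-only cultures of the same strain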; conditions: S. cerevisiae rad50 strain growth inhibition, active compounds read high; at 50.0 µM unless noted
Summary of the method: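 DNA repair mutant yeast, compound exposure, growth read-out; inhibition is taken relative to vehicle.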

[2] = NCI Yeast Anticancer Drug Screen. Data for the mec2-1 strain (AID 157); conditions: S. cerevisiae mec2-1 strain, active compounds read high; at 50.0 µM unless noted
Summary of the method: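 Using mec2-1 yeast: add compound, measure growth, express inhibition versus vehicle-treated cultures.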

[3] = NCI Yeast Anticancer Drug Screen. Data for the sgs1 mgt1 strain (AID 161);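 note: 0% = growth of cultures given vehicle only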; conditions: S. cerevisiae sgs1 mgt1 strain, active compounds read high; at 50.0 µM unless noted
Summary of the method: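 Growth of a repair-deficient yeast mutant was monitored after compound treatment and expressed as inhibition relative to vehicle-treated cultures.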

[4] = NCI Yeast Anticancer Drug Screen. Data for the cln2 rad14 strain (AID 165);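 note: 0% = growth equal to vehicle treated cultures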; conditions: S. cerevisiae cln2 rad14 strain, active compounds read high; at 50.0 µM unless noted
Summary of the method: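 Yeast strain cln2 rad14, bearing defects in cell cycle control and DNA repair, serves as the test system; values reflect growth inhibition compared with vehicle.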

[5] = NCI Yeast Anticancer Drug Screen. Data for the bub3 strain (AID 167); conditions: S. cerevisiae bub3 mutant strain, active compounds read high; at 50.0 µM unless noted
Summary of the method: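 In this screen, a yeast mutant lacking normal mitotic checkpoint function is challenged with compound. Relative growth versus vehicle gives the inhibition value.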

[6] = NCI Yeast Anticancer Drug Screen. Data for the mlh1 rad18 strain (AID 175); conditions: S. cerevisiae mlh1 rad18 strain growth inhibition, active compounds read high; at 50.0 µM unless noted
Summary of the method: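 Steps: expose repair-defective yeast to compound; measure growth; express inhibition against vehicle-treated controls.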

Measured: growth inhibition

CC(=O)OC1CC2C3CCc4cc(O)ccc4C3CCC2(C)C1 (stereo unspecified)
inactive: [1] 22.4% | [2] -15.8% | [3] -8% | [4] 6.7% | [5] -0.05% | [6] 3.2%

CCn1c2ccccc2c2ccccc21
inactive: [1] 27.2% | [2] -6% | [3] -10.2% | [4] 13.8% | [5] -8.15% | [6] 17.4%

COc1ccc2nc(C(=O)c3ccccc3)c(C)cc2c1
inactive: [1] 8.4% | [2] -28.5% | [3] -10.7% | [4] 1.8% | [5] -10.9% | [6] -13.2%

COc1cc(C2CC(C)(Nc3ccccc3)Oc3cc4c(cc32)OCO4)cc(OC)c1OC (stereo unspecified)
inactive: [1] -6.35% | [2] -13.7% | [3] -3.55% | [4] 4.95% | [5] 4.1% | [6] -14.2%

C=C(C)C(C(=O)OCC)C(=O)OCC
inactive: [1] 3.4% | [2] -2.75% | [3] 7.4% | [4] 10.5% | [5] -21.8% | [6] -4.85%

Cc1nc(N(C)C)oc(=O)c1CCc1ccccc1
inactive: [1] -5.8% | [2] 3.8% | [3] -0.9% | [4] 0.2% | [5] 6.9% | [6] 8.9%

NC1=NCC(CN2CCCCC2)O1 (stereo unspecified)
inactive: [1] 7.1% | [2] 1.8% | [3] -4.05% | [4] -2.4% | [5] -8.3% | [6] 5.9%

FC(F)(F)c1ccc2ccc3ccc(Cl)cc3c2c1
inactive: [1] -7.5% | [2] -24% | [3] -4.3% | [4] -10.4% | [5] 21.6% | [6] -6.55%

Cn1cc2c([N+](=O)[O-])cccc2n1
inactive: [1] 5.35% | [2] 3.75% | [3] 14.7% | [4] -4.6% | [5] -0.9% | [6] 13.2%

COc1ccc(/C(CC2OC(=O)c3ccccc32)=N\NC(=O)C[N+](C)(C)C)cc1 (stereo unspecified)
inactive: [1] 6.1% | [2] -10.8% | [3] 0.4% | [4] 7.55% | [5] 12.1% | [6] 8.5%

CC(CC(=O)O)(CC(=O)O)C(=O)O
inactive: [1] 16.1% | [2] -17.9% | [3] -28.9% | [4] 12.6% | [5] -29.4% | [6] -22.9%

N#Cc1c(-c2ccc(Cl)cc2)c(-c2ccc(Cl)cc2)nn(CCOC(=O)CCC(=O)OCCn2nc(-c3ccc(Cl)cc3)c(-c3ccc(Cl)cc3)c(C#N)c2=O)c1=O
inactive: [1] -11.7% | [2] 8.95% | [3] 5.5% | [4] -24.4% | [5] 4.75% | [6] 26.4%

c1ccc2nc(CCC3CCCCN3)ccc2c1 (stereo unspecified)
inactive: [1] 7.2% | [2] 7.5% | [3] -9.7% | [4] -14.2% | [5] -2.1% | [6] 17.1%

OC1(C2(O)CCCC2)CCCC1
inactive: [1] 14.1% | [2] 8.4% | [3] 22% | [4] 6.75% | [5] 18% | [6] 12.8%

O=C(Nc1ccccc1)c1cc(S(=O)(=O)Nc2n[nH]c(=O)[nH]2)c(SSc2cc(Cl)c(C(=O)Nc3ccccc3)cc2S(=O)(=O)Nc2n[nH]c(=O)[nH]2)cc1Cl
inactive: [1] 18.8% | [2] 22.7% | [3] -8.5% | [4] -6.35% | [5] -2.25% | [6] 25.4%

O=C(CC(=O)N1N=C(n2ccc3ccccc32)CC1c1ccccc1)Nc1ccc(Cl)cc1 (stereo unspecified)
inactive: [1] -25.3% | [2] -7.7% | [3] -16.8% | [4] 7.1% | [5] -4.35% | [6] -5%

COc1cccc(C2c3cc4c(cc3OC(NNS(=O)(=O)c3ccc(C)cc3)C2C)OCO4)c1OC (stereo unspecified)
inactive: [1] 3.75% | [2] 4.55% | [3] 10.3% | [4] 8.05% | [5] 36.9% | [6] 18.2%

CC(=O)c1ccc(Cl)cc1Cl
inactive: [1] -12.4% | [2] -11.8% | [3] -3.7% | [4] -6.65% | [5] -13.3% | [6] -38.5%

CC1(C)OCC2OC3(c4nc(C#N)c(N)o4)OC(C)(C)OC3C2O1 (stereo unspecified)
inactive: [1] -18.8% | [2] -7.05% | [3] -48% | [4] -1.7% | [5] -39.2% | [6] -75%

COc1cc(C(=O)N2CCOC23CCN(Cc2ccccc2)CC3)cc(OC)c1OC
inactive: [1] -1.5% | [2] -30.6% | [3] -7.8% | [4] 13.2% | [5] -6.9% | [6] 2.7%

CN(C)c1ccc(Cc2ccc(N(C)C)cc2N)cc1
inactive: [1] -0.85% | [2] 2.2% | [3] 2.75% | [4] 10.1% | [5] -25.2% | [6] -4.05%

CCN(CC)Cc1cc(O)ccc1NCCCNc1ccnc2cc(Cl)ccc12
inactive: [1] 49.4% | [2] 11.1% | [3] 40.1% | [4] 16.4% | [5] -7.05% | [6] 12.1%

S=C(c1ccco1)N1CCOCC1
inactive: [1] 14.8% | [2] 12% | [3] 25.1% | [4] 12.7% | [5] 16.2% | [6] 10.8%

C=C1C(=O)O[C@@H]2C[C@@H](C)[C@@H]3C=CC(=O)[C@@]3(C)[C@@H](OC(=O)CCCC(=O)O[C@H]3[C@@H]4C(=C)C(=O)O[C@@H]4C[C@@H](C)[C@@H]4C=CC(=O)[C@]43C)[C@H]12
inactive: [1] 50.1% | [2] 49% | [3] 57.6% | [4] 31.1% | [5] 58% | [6] 34.9%

OCCNc1ncnc2c1ncn2C1OC(CO)C(O)C1O (stereo unspecified)
inactive: [1] 6.3% | [2] 5.25% | [3] -12.3% | [4] -23.9% | [5] -20% | [6] 22%

CCOc1ccc(N=Nc2c(N)nc(N)[nH]c2=O)cc1
inactive: [1] 26.3% | [2] 23.6% | [3] 17.4% | [4] 19.9% | [5] -1.25% | [6] 24.1%

Cc1ccc(S(=O)(=O)OCCN(CCOS(=O)(=O)c2ccc(C)cc2)c2cccc([N+](=O)[O-])c2)cc1
inactive: [1] 22.9% | [2] 8.85% | [3] 7.85% | [4] 22.4% | [5] -0.3% | [6] 21.4%

CCCCCCC1(C)NC(=O)NC1=O (stereo unspecified)
inactive: [1] -20.2% | [2] -11.8% | [3] -2.15% | [4] -77.1% | [5] 6.3% | [6] -8.3%

CCCCCCCCCCCCCCCCCCCCCCCCC(=O)O
inactive: [1] -18.6% | [2] -22.6% | [3] -11.4% | [4] 4.15% | [5] -33.5% | [6] -25.5%

CCc1n[nH]c(=O)n1-n1c(C)ccc1C
inactive: [1] -15.8% | [2] -25.9% | [3] -5.2% | [4] 3.15% | [5] -33% | [6] -15.2%

FC(F)(F)c1ccc(C2=CCCCC2)cc1
inactive: [1] 24.1% | [2] 6.45% | [3] 4.45% | [4] 24.5% | [5] -18.6% | [6] 13.2%

CC(=O)OCCc1cccnc1/C=N/O
inactive: [1] -12.9% | [2] -22.5% | [3] -1.4% | [4] 20.6% | [5] -16.4% | [6] -5.2%

CC1=NCC[N+]1(CCc1ccccc1)Cc1ccccc1 (stereo unspecified)
inactive: [1] 3.15% | [2] -5% | [3] -19.8% | [4] -26.9% | [5] -35% | [6] -11.7%

OCCCCCSc1ccccc1
inactive: [1] 17.4% | [2] 4.35% | [3] 7.95% | [4] 1.95% | [5] -11.1% | [6] 7.3%

CCOP(=O)(OCC)C(C)(CC)N/C(=N/C(NC(C)=O)(C(F)(F)F)C(F)(F)F)NC1=NC(C(F)(F)F)(C(F)(F)F)N=C(C(F)(F)F)O1 (stereo unspecified)
inactive: [1] 1.65% | [2] 4.65% | [3] -26.8% | [4] 5.3% | [5] -3.1% | [6] -34.1%

CC/C(CC(=O)CCC(=O)Nc1c(C)cccc1C)=N\NC(=O)NN
inactive: [1] -19.4% | [2] -22% | [3] -4.15% | [4] 24.6% | [5] 3% | [6] -8.5%

COC(=O)C1=CN(CCc2ccc(O)cc2)C(=O)C2C1CC(O)C2C (stereo unspecified)
inactive: [1] 5.6% | [2] -6.2% | [3] 1.2% | [4] -2.2% | [5] -4.55% | [6] -10.2%

Cc1cnc2ccccc2c1/C=C/c1ccc(N(C)C)cc1
inactive: [1] -6.15% | [2] -0.1% | [3] 1.55% | [4] -121% | [5] 14.1% | [6] 14.1%

CC(=O)OCC(C)O (stereo unspecified)
inactive: [1] 28% | [2] -9.7% | [3] 14.3% | [4] -0.3% | [5] 1.2% | [6] 2%

CCOc1ccc(N=Nc2c(O)n(-c3ccc(Cl)cc3)c(=S)n(-c3ccccc3)c2=O)cc1
inactive: [1] -15.2% | [2] 2.5% | [3] 7.85% | [4] -0.15% | [5] 32.5% | [6] 26.4%

CCCN(CCC)CC(O)c1ccc(Cl)c2ccccc12 (stereo unspecified)
inactive: [1] 1.85% | [2] -30.1% | [3] 21.1% | [4] -35.3% | [5] -17.9% | [6] -9.55%
